Measurements as given in PubChem BioAssay (NCATS).
Inconclusive results are not listed. Where a call stands in place of a potency, no number is given. Calls of active or inactive are those of the source. The call rests on the fitted dose curve; in most records, active means well fitted inhibition curve with a large enough effect; inconclusive means small, poorly fitted or top-dose-only effect; inactive means no such curve, though single readings can be large or run the other way.

assay: Tertiary RLuc qRT-PCR qHTS assay for Zika virus inhibitors (AID 1347169); details: infected Vero cells, reporter luminescence, 48-72 h; series mostly up to 45.9 µM; further: nearly all actives have a fitted effect of over 55% in size
Method in brief: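 Inhibition of ZIKV-RLuc replication in Vero cells, read as Renilla luminescence 1-1.5 hrs after live-cell substrate addition, following 48-72 hrs infection at MOI 1-2 in presence of compound.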
Potency means the concentration at half of the fitted maximal effect.

| Structure (SMILES) | Potency |
| --- | --- |
| COc1cccc(CNc2ccc(S(=O)(=O)Nc3nc4ccccc4s3)cc2)c1O | 0.186 µM (active) |
| O=C(O)CC1CCC(c2ccc(-c3ccc(Nc4ccc(C(F)(F)F)nc4)cn3)cc2)CC1 (stereo unspecified) | 16.5 µM (active) |
| C=C1C2CCC3C(CCC4[C@@]3(C)CCC[C@@]4(C)C(=O)O)(C2)[C@@H]1OC(=O)/C(C)=C\C (stereo partly specified) | inactive |
| C=C1CCC2C(C)(C)CCC[C@]2(C)[C@H]1CC/C(C)=C/C(=O)O (stereo partly specified) | inactive |
| O=C(Nc1ccccc1)Nc1ccc(-c2ccc(C(=O)C3CCCC3C(=O)O)cc2)cc1 (stereo unspecified) | inactive |
| Cc1ccc([C@@H]2CC=C(C(=O)O)[C@H](c3ccc(C(C)(C)C)cc3)N2S(=O)(=O)c2ccc(C)cc2)cc1 | 18.6 µM (active) |
| CCc1nnc(NS(=O)(=O)c2ccc(NC(=S)NC(=O)/C=C/c3ccc(F)cc3)cc2)s1 | 23.4 µM (active) |
| CC1(C)CC=C(c2cnc3ccccc3c2)c2cc(C(=O)Nc3ccc(C(=O)O)cc3)ccc21 | inactive |
| CC1C(O)C(O)C2C(C(=O)OCCc3ccc(O)cc3)=COC(O[C@@H]3O[C@H](CO)[C@@H](O)[C@H](O)[C@H]3O)C12 (stereo partly specified) | inactive |
| CC(=O)OC12CC(C)C(OC(=O)c3ccccc3)C1/C=C(/C)C(OC(=O)c1ccccc1)CC(=O)C(C)(C)/C=C/C(C)C2=O (stereo unspecified) | 2.76 µM (active) |
| CC(C)CC(c1c(O)c(C=O)c(O)c(C=O)c1O)C1CCC(C)(O)C2CC(C(C)(C)O)CCC12C (stereo unspecified) | inactive |
